Reference: PubChem BioAssay AID1903 (Southern Research Specialized Biocontainment Screening …, 2009)
In all, about 310,000 compounds went through this assay and about 1,200 (0.39%) were called active. How the calls were made is not given here. A selection follows. Results with a measured potency or affinity are listed apart.

Biological target: Large T antigen (Simian virus 40) (UniProt P03070)
Test: SV40 large T antigen inhibitors, biochemical (AID 1903)
Conditions: SV40 large T antigen ATPase/helicase inhibition assay; at 20 µM; stronger effect = higher value

Chain of Large T antigen (Simian virus 40) (P03070 whole entry, looked up): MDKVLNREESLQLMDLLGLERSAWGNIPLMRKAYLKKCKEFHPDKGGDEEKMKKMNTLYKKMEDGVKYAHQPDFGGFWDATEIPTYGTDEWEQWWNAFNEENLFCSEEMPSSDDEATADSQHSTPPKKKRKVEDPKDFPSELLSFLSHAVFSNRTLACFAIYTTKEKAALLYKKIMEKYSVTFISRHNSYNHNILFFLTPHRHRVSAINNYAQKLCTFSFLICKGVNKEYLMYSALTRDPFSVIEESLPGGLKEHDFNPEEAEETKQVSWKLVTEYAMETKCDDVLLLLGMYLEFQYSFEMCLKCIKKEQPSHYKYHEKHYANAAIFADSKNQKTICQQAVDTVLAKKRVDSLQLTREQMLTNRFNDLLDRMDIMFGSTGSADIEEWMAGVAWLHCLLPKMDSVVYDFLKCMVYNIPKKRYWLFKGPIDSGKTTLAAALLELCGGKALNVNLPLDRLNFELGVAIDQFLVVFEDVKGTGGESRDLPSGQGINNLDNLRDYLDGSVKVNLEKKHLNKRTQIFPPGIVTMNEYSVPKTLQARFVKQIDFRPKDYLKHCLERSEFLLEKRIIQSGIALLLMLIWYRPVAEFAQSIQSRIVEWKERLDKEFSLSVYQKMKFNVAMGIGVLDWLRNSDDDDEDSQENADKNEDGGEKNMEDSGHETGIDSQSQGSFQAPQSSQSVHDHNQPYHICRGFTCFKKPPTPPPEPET

inhibition, inactive:
CCC1(C)N=c2c(c(=O)n(C)c(=O)n2C)=NO1 (stereo not given) 2.8%
CC(C)CN1C(=O)NC2(CCCc3ccccc32)C1=O (stereo not given) 25%
COc1ccc(/C=C(/NC(=O)c2ccc(C)cc2)C(=O)NCC2CCCO2)cc1 (stereo not given) 9.41%
CCOC(=O)Nc1nc(-c2ccccc2)c(C(=O)c2ccccc2)s1 10%
c1ccc(C2[C@H]3CN(Cc4cccnc4)[C@H](c4ccccc4)C34CC2(c2cccnc2)C4)cc1 (stereo not given in full) 5.83%
CCOC(=O)CSc1ncnc2c1cnn2-c1ccc(Cl)cc1 2.59%
COC(=O)c1nn(-c2ccccc2)c(Cl)c1/C=N/OCc1c(Cl)cccc1Cl 6.28%
COc1cc2c(cc1OC)CN(Cc1ccccc1)CC2 4.34%
COc1cc2c(cc1OC)CC(=O)N(C)CC2 -0.375%
COc1cc(NC(=O)CN2CCCCC2C)c(C)cc1[N+](=O)[O-] (stereo not given) -0.94%
Nn1c(SCC(=O)NC(=O)NCc2ccco2)nnc1-c1ccc(OC(F)F)cc1 19.9%
Cc1ccc(Nc2n[nH]c(C)c2[N+](=O)[O-])cc1C 4.58%
Cc1ccc(Nc2n[nH]c(C)c2[N+](=O)[O-])cc1 -4.15%
O=C(NC1CCN(C(=O)Nc2ccc(F)cc2)CC1)c1ccc(F)cc1 -6.41%
O=C(O)c1cc(S(=O)(=O)O)ccc1O -2.3%
CC1=C/C(=C(\c2ccc(O)c(C)c2)c2ccccc2S(=O)(=O)O)C=CC1=O 1.87%
O=C(NCC(c1cccs1)N1CCOCC1)c1ccc(Cl)cc1 (stereo not given) 20.7%
S=C(Nc1ccc(Nc2ccccc2)cc1)N1CCN(c2ncccn2)CC1 26.2%
COc1cc2c(cc1O)C(Cc1ccc(O)cc1)NCC2 (stereo not given) 14.4%
COc1cc2c(cc1OC)C(Cc1ccc(O)cc1)NCC2 (stereo not given) 70.4%
c1ccc(CCc2nn3c(Cn4nnc5ccccc54)nnc3s2)cc1 -1.97%
O=C1c2ccccc2CCCC12N=NCC2c1cccc2ccccc12 (stereo not given) -6.72%
Cc1ncc(CO)c(/C=N/NC(=O)c2ccc(O)cc2)c1O 4.85%
Cc1ncc(CO)c(/C=N/NC(=O)c2ccc(Br)cc2)c1O 3.1%
O=C1C(Cc2ccccc2)Nc2ncnc(N3CCCCC3)c2N1Cc1ccc(Cl)cc1 (stereo not given) 23.8%
Oc1ccc(C2=NNC(c3ccc(O)cc3)=NN2)cc1 6.31%
Oc1ccc(-c2cccc(-c3ccc(O)cc3)n2)cc1 24.3%
C=CSc1sc(Cl)c(N2CCOCC2)c1[N+](=O)[O-] 15.5%
C=CS(=O)(=O)c1sc(Cl)c(N2CCOCC2)c1[N+](=O)[O-] 28.6%
Cc1nc(-c2ccc(C(=O)Nc3cccc(Br)c3)cc2)cs1 5.4%
O=C(O)c1cn(CCOc2ccccc2Cl)c2ccccc12 -2.87%
CCNC(=O)NC(=O)CN(C)c1ccccc1 1.38%
COc1ccc(N(CC(=O)Nc2cc(C)on2)S(=O)(=O)c2cc(C)ccc2C)cc1 -9.08%
Cc1cccc(N=Nc2cnc(N)s2)c1 14.7%
COc1cc(C(=O)O)ccc1Cl 8.61%
COc1ccc(/C=C/C(=O)N(Cc2ccccc2)c2ccccn2)cc1OC -1.52%
O=C(/C=C/c1c(F)cccc1Cl)Nc1nc2ccccc2[nH]1 9%
COc1ccc2cc(C(=O)CS(=O)(=O)c3ccccc3)c(=O)oc2c1 3.93%
O=C(CS(=O)(=O)c1ccccc1)c1cc2ccccc2oc1=O 32.7%
Cc1cc(NC(=O)c2nn3cccnc3c2Cl)no1 4.99%
Clc1ccc(-c2cnc3ccccc3n2)cc1 5.89%
CN1C(=O)[C@@H]2C[C@@]3([C@@]45C[C@H]6C(=O)N(C)[C@@H](Cc7ccccc7)C(=O)N6[C@@H]4Nc4ccccc45)c4ccccc4N[C@H]3N2C(=O)[C@@H]1Cc1ccccc1 4.57%
O=C(O)CCn1cc(/C=C2\SC(=S)NC2=O)c(-c2ccccc2)n1 1.75%
O=Cc1cn(CCC(=O)O)nc1-c1cccc(Cl)c1 7.59%
COc1ccc(C2(C(=O)Nc3cc(C)on3)CCOCC2)cc1 0.88%
O=C(O)c1cccc(Cn2c(Cl)c(/C=N/Nc3ccccc3)sc2=O)c1 29.6%
O=C(O)c1cccc(Cn2c(Cl)c(/C=N/NC(=O)c3ccccc3)sc2=O)c1 7.08%
CCC(C(=O)NC1CCCCCC1)n1nc(C)c2c(C)n(-c3ccccc3)nc2c1=O (stereo not given) 8.34%
COC(=O)c1ccc(NC(=O)CN(C2CCCCC2)S(C)(=O)=O)cc1 -3.48%
Cc1ccc([N+](=O)[O-])cc1N -1.11%
Cc1cc([N+](=O)[O-])ccc1N 6.27%
Cc1ccc(CN2CCN(C/C=C/c3ccc(F)cc3)CC2CCO)o1 (stereo not given) 19.4%
Cc1sc2ncn(CC(=O)NCc3ccco3)c(=O)c2c1-c1ccc(F)cc1 14.3%
Cc1ccc(C(=O)N2CC(C)SC2=Nc2cccc(S(=O)(=O)N(C)C)c2)cc1 (stereo not given) 18.9%
COc1cc(/C=N/Nc2cccc(C)c2)cc(Br)c1O 13.3%
CCN=C1S/C(=C\c2cc(Br)c(O)c(OC)c2)C(=O)N1CC 25.1%
COc1cc(/C=N/N2C(=O)CSC2=S)ccc1O 37.9%
CCN=c1scc(C)n1/N=C/c1ccc(O)c(O)c1O 9.52%
COc1cc(/C=N/N2CCN(Cc3ccc(Cl)cc3)CC2)cc(Br)c1O 10.9%
COc1ccc(/C=N/N2C(=O)CSC2=S)cc1Br 33.2%
CCN=c1scc(C)n1/N=C/c1ccsc1 12.1%
COc1cc(/C=N/n2c(C3CCCCC3)n[nH]c2=S)cc(Br)c1O 12.8%
COc1ccccc1NC(=O)c1sc2nc(N3CCOCC3)c3c(c2c1N)CCCC3 15.5%
S=c1[nH]nc(-c2ccccn2)n1/N=C/c1c(Cl)cccc1Cl 24.9%
COc1ccccc1N1CCN(C(=O)/C=C/c2ccccc2)CC1 5.64%
COc1ccc(/C=C(/C#N)C(=O)Nc2ccc(C)cc2C)cc1C(=O)O 19.8%
COc1cc(NC(=O)C2=C(N3CCOCC3)/C(=C\c3ccc(Br)cc3)CC2)cc(OC)c1OC -0.46%
O=C(Nc1ccccc1)c1cccc(S(=O)(=O)N2CCCCC2)c1 1.37%
Cn1c2ccccc2c2n[nH]c(=S)nc21 14.8%
CCOC(=O)c1c(S(=O)(=O)NCc2ccc(OC)cc2)c(C)n(C)c1C 8.6%
O=C(CSCC(=O)N1CCCCC1)OCC(=O)c1c[nH]c2ccccc12 7.84%
O=C(CSC1=NS(=O)(=O)c2ccccc2N1)NCCc1ccccc1 10.2%
CCCCCC(=O)N/N=C/c1cc(Br)c(O)c(OC)c1 24.7%
COc1cc(/C=N/NC(=O)CC2(C)OCCO2)cc(Br)c1O 18%
COc1cc(/C=N/N=C/c2cc(OC)c(O)c(OC)c2)cc(OC)c1O 36.7%
O=C1CSC(=S)N1/N=C/c1cc(Br)ccc1O 19.8%
O=C1CSC(=S)N1/N=C/c1ccc(Cl)c([N+](=O)[O-])c1 29.2%
COc1cc(/C=N/N2C(C)CCCC2C)cc(Br)c1O (stereo not given) 29.5%
O=C(O)/C=C/c1ccc(S(=O)(=O)Nc2ccc(C(=O)NCC(=O)O)cc2)cc1 -0.46%
Cc1ccccc1OCC(=O)N(CC(C)C)c1c(N)n(CC(C)C)c(=O)[nH]c1=O -0.915%
CCOC(=O)c1sc(Nc2ccc(F)cc2)nc1C 3.22%
O=C(Cc1ccc(Cl)cc1)Nc1ccccc1C(=O)N1CCCCC1 5.13%
Cc1ccc(/C=N/N2CCN(c3ccccn3)CC2)cc1 3.29%
Oc1cccc(/C=N/N2CCN(c3ccccn3)CC2)c1 27.9%
Cn1cccc1/C=N/N1CCN(Cc2ccccc2Cl)CC1 36.4%
Cn1cccc1/C=N/N1CCN(c2ccccc2)CC1 26.4%
Cn1cccc1/C=N/N1CCN(Cc2ccc(Cl)cc2)CC1 33.2%
C(=N\N1CCN(c2ccccn2)CC1)/c1ccccn1 10.2%
O=C1CC(NCCN2CCOCC2)C(=O)N1Cc1ccc(N2CCCC2=O)cc1 (stereo not given) 2.31%
O=C(CSc1nc2ccccc2o1)NCCOc1ccccc1 -0.36%
CCOc1ccc(CSCCNC(=S)Nc2ccc(OC)cc2)cc1 18.9%
CCOc1ccc(CCNC(=O)C2CC(=O)N(c3ccc4c(c3)OCCO4)C2)cc1OCC (stereo not given) 19.5%
O=C(NCCNc1nccc(C(F)(F)F)n1)c1cccs1 7.79%
CCN(CC)C(=O)CSc1nc2nc(C)cc(C)c2c(=O)[nH]1 3.63%
O=C(Nc1ccc(C2SCCS2)cc1)c1ccccc1 5.93%
Cn1c(N)c(C(=O)COC(=O)CC2CC3CCC2C3)c(=O)n(C)c1=O (stereo not given) 12.6%
Cc1ccc(Cl)cc1Nc1nc(-c2cccnc2)cs1 5.81%
Cc1cccc(C)c1NC(=O)CSCCO 7.3%
Cc1cccc(C)c1NC(=O)CSCC(=O)O 11.2%
Brc1c(CSc2nncn2-c2ccccc2)nc2sccn12 3.07%
